# In ChEMBL document CHEMBL2218924, “A broad activity screen in support of a chemogenomic map for kinase signalling research and drug discovery” (Biochem J, 2013):
# Assays:
# [1] = biological target: T1, Testis-specific serine/threonine-protein kinase 1 (Homo sapiens) (UniProt Q9BXA7); settings: at 1 µM
# T1 sequence (whole entry): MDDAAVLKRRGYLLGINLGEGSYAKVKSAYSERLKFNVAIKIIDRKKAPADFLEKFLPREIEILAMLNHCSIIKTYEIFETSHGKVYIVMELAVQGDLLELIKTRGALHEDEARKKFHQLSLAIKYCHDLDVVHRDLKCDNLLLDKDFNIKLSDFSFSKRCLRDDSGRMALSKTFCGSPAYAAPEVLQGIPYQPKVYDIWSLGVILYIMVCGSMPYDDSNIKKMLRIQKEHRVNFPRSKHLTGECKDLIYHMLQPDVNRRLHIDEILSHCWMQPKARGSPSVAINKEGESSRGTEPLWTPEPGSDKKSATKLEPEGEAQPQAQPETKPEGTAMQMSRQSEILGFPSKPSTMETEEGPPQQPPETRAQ
# [2] = biological target: T1, Testis-specific serine/threonine-protein kinase 1 (Homo sapiens); settings: at 10 µM
# [3] = biological target: T2, Testis-specific serine/threonine-protein kinase 2 (Homo sapiens) (UniProt Q96PF2); settings: at 10 µM
# T2 sequence (whole entry): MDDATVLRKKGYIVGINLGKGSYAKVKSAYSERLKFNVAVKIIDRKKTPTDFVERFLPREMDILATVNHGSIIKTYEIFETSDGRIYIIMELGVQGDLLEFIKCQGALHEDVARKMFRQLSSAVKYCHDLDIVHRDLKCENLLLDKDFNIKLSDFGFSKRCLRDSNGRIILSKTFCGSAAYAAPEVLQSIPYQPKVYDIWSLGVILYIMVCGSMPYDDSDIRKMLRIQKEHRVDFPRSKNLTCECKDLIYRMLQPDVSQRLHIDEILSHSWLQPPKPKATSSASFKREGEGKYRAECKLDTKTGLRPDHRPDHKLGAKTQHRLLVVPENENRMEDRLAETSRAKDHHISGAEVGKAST
# [4] = biological target: T3, Tyrosine-protein kinase Tec (Homo sapiens) (UniProt P42680); settings: at 1 µM
# T3 sequence (whole entry): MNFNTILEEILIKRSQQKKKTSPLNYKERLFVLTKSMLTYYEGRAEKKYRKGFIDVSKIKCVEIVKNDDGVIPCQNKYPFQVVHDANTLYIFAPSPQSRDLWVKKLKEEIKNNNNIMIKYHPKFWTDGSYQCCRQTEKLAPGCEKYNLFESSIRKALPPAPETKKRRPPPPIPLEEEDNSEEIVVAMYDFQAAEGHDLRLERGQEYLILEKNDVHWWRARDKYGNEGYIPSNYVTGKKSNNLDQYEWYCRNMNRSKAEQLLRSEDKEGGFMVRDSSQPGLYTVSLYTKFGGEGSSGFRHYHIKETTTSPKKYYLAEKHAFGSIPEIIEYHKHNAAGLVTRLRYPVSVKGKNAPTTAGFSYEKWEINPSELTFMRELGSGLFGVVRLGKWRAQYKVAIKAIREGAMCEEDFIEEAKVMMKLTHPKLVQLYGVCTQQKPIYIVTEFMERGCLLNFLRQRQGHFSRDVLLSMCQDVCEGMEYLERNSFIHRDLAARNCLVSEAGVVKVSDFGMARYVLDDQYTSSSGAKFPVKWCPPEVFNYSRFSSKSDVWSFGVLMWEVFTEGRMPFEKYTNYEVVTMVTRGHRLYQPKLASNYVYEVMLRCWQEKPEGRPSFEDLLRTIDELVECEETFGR
# [5] = biological target: T3, Tyrosine-protein kinase Tec (Homo sapiens); settings: at 10 µM
# [6] = biological target: Angiopoietin-1 receptor (Homo sapiens) (UniProt Q02763); settings: at 1 µM
# [7] = biological target: Angiopoietin-1 receptor (Homo sapiens) (UniProt Q02763); settings: at 10 µM
# [8] = biological target: High affinity nerve growth factor receptor (Homo sapiens) (UniProt P04629); settings: at 1 µM
# [9] = biological target: High affinity nerve growth factor receptor (Homo sapiens) (UniProt P04629); settings: at 10 µM
# [10] = biological target: BDNF/NT-3 growth factors receptor (Homo sapiens) (UniProt Q16620); settings: at 1 µM
# [11] = biological target: BDNF/NT-3 growth factors receptor (Homo sapiens) (UniProt Q16620); settings: at 10 µM
# [12] = biological target: T4, Tyrosine-protein kinase TXK (Homo sapiens) (UniProt P42681); settings: at 1 µM
# T4 sequence (whole entry): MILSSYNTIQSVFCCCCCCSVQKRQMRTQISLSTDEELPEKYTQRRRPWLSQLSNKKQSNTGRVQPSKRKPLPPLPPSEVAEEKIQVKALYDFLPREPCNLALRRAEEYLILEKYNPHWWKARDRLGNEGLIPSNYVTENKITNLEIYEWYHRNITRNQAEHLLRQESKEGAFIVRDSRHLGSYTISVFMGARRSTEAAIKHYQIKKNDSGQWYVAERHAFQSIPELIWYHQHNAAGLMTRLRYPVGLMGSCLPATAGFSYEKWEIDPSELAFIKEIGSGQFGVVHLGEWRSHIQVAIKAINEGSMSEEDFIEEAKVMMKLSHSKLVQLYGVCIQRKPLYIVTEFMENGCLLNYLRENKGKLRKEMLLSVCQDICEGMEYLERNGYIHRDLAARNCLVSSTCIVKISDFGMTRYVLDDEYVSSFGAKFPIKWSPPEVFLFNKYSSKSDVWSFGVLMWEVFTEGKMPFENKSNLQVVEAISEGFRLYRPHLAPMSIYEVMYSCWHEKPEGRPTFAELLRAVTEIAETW
# [13] = biological target: T4, Tyrosine-protein kinase TXK (Homo sapiens); settings: at 10 µM
# [14] = biological target: T5, Serine/threonine-protein kinase ULK3 (Homo sapiens) (UniProt Q6PHR2); settings: at 1 µM
# T5 sequence (whole entry): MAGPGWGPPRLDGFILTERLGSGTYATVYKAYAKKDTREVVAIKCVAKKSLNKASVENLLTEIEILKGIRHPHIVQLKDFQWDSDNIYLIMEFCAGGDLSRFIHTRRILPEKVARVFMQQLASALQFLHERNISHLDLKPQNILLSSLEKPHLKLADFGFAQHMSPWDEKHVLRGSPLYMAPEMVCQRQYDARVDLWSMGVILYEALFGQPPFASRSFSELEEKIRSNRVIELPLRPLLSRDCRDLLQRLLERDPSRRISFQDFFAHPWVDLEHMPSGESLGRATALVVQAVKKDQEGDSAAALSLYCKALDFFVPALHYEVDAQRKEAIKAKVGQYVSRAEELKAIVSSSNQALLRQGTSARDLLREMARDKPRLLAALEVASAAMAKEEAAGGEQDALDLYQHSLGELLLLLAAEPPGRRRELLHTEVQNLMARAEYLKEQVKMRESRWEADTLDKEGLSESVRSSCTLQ
# [15] = biological target: T5, Serine/threonine-protein kinase ULK3 (Homo sapiens); settings: at 10 µM
# [16] = biological target: Serine/threonine-protein kinase VRK2 (Homo sapiens) (UniProt Q86Y07); settings: at 1 µM
# [17] = biological target: Serine/threonine-protein kinase VRK2 (Homo sapiens) (UniProt Q86Y07); settings: at 10 µM
# [18] = biological target: Serine/threonine-protein kinase WNK2 (Homo sapiens) (UniProt Q9Y3S1); settings: at 1 µM;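 note: residual WNK2 kinase activity expressed as percent of uninhibited control, assayed in MOPS buffer at pH 7.0 containing EDTA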
# [19] = biological target: T6, Serine/threonine-protein kinase ULK2 (Homo sapiens) (UniProt Q8IYT8); settings: at 1 µM
# T6 sequence (whole entry): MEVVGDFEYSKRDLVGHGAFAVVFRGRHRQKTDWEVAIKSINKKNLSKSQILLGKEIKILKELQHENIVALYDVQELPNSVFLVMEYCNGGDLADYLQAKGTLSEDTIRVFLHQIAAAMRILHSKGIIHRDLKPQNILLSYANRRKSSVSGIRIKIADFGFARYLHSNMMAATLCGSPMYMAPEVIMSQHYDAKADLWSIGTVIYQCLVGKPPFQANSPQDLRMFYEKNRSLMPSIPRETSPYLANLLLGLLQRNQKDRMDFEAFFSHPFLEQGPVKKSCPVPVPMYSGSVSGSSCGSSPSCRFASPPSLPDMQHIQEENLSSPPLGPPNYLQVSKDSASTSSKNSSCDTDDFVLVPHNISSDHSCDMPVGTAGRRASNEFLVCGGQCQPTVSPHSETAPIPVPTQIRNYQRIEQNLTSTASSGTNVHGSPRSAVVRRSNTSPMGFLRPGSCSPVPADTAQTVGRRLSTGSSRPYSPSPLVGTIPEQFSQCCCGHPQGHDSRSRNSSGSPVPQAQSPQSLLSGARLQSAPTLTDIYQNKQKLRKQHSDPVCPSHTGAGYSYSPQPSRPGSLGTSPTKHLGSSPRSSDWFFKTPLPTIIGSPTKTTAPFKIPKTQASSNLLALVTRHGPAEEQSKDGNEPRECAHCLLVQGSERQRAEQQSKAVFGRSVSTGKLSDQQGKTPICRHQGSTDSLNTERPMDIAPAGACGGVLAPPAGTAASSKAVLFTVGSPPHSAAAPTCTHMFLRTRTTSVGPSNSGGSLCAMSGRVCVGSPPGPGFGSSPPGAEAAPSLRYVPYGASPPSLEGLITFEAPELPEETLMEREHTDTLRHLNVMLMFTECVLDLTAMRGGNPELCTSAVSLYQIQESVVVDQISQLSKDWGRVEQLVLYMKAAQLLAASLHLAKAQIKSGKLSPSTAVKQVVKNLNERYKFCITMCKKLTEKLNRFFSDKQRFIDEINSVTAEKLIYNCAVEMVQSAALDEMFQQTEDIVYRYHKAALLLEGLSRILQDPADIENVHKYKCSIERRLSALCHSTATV
# [20] = biological target: T6, Serine/threonine-protein kinase ULK2 (Homo sapiens); settings: at 10 µM
# Sequence of BDNF/NT-3 growth factors receptor (Homo sapiens) (Q16620 32-822 limits assumed): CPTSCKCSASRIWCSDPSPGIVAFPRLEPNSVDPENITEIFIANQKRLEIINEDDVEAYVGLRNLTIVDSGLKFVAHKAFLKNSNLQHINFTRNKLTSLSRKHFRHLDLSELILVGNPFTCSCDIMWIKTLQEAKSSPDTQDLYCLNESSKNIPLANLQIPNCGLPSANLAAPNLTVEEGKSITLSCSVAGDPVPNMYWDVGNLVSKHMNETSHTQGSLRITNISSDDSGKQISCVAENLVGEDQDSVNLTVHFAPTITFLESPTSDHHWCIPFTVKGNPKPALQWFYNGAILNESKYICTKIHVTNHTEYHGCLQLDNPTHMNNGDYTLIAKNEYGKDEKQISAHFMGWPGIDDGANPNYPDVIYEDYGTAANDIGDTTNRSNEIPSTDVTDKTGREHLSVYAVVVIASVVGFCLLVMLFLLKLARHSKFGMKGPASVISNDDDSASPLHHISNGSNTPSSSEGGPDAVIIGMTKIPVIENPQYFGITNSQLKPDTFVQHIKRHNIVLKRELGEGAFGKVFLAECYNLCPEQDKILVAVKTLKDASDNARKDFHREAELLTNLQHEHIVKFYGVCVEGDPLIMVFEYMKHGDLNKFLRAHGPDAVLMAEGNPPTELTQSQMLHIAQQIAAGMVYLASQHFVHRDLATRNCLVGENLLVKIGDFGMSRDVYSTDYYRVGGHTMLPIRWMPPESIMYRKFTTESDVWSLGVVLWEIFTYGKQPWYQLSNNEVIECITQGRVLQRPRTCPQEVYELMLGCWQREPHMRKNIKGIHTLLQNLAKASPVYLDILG
# Sequence of High affinity nerve growth factor receptor (Homo sapiens) (P04629 33-796 limits assumed): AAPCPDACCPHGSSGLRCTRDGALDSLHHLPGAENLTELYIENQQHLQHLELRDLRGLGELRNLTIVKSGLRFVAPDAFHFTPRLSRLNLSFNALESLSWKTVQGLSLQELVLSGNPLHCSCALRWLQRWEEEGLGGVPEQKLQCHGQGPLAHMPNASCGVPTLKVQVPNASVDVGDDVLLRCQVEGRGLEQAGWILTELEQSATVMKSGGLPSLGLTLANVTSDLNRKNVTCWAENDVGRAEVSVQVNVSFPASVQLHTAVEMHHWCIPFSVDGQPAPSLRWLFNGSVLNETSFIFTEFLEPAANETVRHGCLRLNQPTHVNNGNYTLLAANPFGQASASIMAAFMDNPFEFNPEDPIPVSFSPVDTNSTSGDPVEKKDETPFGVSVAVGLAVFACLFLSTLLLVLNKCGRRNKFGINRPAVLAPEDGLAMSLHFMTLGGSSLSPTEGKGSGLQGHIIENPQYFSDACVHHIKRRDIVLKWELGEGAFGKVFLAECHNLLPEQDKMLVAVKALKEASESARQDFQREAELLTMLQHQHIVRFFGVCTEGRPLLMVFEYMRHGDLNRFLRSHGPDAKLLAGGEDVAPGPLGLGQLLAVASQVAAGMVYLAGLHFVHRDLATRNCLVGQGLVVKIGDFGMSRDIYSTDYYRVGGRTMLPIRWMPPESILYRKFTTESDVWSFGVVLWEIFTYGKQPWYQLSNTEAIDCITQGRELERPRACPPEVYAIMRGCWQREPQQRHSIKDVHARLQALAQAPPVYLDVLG
# Sequence of Serine/threonine-protein kinase VRK2 (Homo sapiens) (Q86Y07 whole entry): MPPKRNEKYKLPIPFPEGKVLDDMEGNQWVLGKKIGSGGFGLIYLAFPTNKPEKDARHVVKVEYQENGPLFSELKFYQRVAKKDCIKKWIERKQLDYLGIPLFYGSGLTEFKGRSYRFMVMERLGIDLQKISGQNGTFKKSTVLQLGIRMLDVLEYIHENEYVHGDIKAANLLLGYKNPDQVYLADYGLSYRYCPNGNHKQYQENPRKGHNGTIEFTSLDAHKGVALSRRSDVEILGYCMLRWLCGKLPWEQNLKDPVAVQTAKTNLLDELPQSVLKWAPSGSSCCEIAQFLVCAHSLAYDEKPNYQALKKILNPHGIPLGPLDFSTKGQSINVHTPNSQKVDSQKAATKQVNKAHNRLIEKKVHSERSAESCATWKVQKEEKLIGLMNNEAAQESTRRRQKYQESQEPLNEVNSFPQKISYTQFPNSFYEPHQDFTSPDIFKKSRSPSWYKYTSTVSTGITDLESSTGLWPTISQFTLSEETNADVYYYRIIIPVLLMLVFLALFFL
# Sequence of Angiopoietin-1 receptor (Homo sapiens) (Q02763 whole entry): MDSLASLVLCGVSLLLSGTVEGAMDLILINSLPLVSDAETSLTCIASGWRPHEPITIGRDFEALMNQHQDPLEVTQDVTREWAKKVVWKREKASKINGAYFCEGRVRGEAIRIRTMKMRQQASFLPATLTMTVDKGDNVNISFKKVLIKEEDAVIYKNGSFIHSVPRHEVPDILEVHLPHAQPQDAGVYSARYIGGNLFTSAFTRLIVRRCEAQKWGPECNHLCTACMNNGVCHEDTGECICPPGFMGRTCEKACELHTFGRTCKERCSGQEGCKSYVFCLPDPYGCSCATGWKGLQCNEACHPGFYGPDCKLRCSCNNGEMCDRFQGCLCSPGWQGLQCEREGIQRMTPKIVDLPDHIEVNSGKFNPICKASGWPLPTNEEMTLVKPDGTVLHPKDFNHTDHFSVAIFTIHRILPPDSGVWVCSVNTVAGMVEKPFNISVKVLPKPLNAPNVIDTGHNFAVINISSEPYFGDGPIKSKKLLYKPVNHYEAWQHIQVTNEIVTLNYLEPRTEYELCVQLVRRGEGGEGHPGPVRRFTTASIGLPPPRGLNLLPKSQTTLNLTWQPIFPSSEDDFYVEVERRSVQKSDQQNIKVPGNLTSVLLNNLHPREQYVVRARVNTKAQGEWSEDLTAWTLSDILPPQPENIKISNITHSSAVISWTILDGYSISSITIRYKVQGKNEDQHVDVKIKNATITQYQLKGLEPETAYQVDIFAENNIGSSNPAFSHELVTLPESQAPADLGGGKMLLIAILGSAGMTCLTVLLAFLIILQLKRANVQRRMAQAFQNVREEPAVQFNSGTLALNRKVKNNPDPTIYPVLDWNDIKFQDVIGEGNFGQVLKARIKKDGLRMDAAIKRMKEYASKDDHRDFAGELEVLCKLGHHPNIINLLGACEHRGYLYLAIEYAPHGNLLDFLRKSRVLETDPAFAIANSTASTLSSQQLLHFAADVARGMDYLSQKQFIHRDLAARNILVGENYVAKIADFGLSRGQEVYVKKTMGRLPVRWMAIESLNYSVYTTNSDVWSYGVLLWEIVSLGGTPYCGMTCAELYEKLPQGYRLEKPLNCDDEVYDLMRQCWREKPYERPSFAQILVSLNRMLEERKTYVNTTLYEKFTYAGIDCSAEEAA
SMILES,residual activity [1],residual activity [2],residual activity [3],residual activity [4],residual activity [5],residual activity [6],residual activity [7],residual activity [8],residual activity [9],residual activity [10],residual activity [11],residual activity [12],residual activity [13],residual activity [14],residual activity [15],residual activity [16],residual activity [17],residual activity [18],residual activity [19],residual activity [20]
O=C1Nc2ccc(Cl)cc2/C1=C/c1cc(Cl)c(O)c(Cl)c1,95%,78%,57%,89%,70%,75%,51%,-1%,2%,38%,3%,93%,80%,89%,47%,110% (inactive),92%,,,
O=C1Cc2c([nH]c3ccc(Br)cc23)-c2ccccc2N1,87%,49%,76%,92%,55%,,,,,,66%,,,,,99% (inactive),90%,93% (inactive),,
CCN(CC)CCNC(=O)c1c(C)[nH]c(/C=C2\C(=O)Nc3ccc(Cl)cc32)c1C,8%,0%,26%,78%,29%,56%,19%,-1%,0%,40%,-12%,70%,21%,17%,2%,,,,23%,2%
O=C1C(Cl)=C(N2C(=O)CCC2=O)C(=O)c2ccccc21,101%,79%,80%,90%,79%,,71%,89%,68%,85%,93%,76%,87%,87%,97%,93% (inactive),98%,89% (inactive),,
Nc1n[nH]c2nc3ccccc3nc12,85%,87%,71%,81%,86%,,,86%,67%,84%,85%,87%,76%,87%,84%,99% (inactive),86%,,,92%
COc1ccc(Cl)cc1NC(=O)Nc1cc(C)nc2ccccc12,95%,87%,88%,93%,55%,,,100%,60%,,,,60%,,96%,98% (inactive),94%,,,85%
O=C(NC(NC(=S)Nc1ccc(F)c([N+](=O)[O-])c1)C(Cl)(Cl)Cl)C(c1ccccc1)c1ccccc1 (stereo not drawn),87%,103%,101%,102%,62%,,82%,87%,52%,91%,89%,82%,76%,97%,98%,,95%,,96%,
CC(C)(C)c1nc2c3ccc(F)cc3c3c(=O)[nH]ccc3c2[nH]1,42%,60%,,,,78%,64%,3%,6%,71%,-2%,63%,57%,56%,13%,,,,26%,25%
O=S(=O)(NCCNC/C=C/c1ccc(Br)cc1)c1cccc2cnccc12,100%,67%,,,,,69%,,78%,,,74%,61%,,,,,,,
Cn1sc(=O)n(Cc2ccccc2)c1=O,63%,80%,84%,97%,75%,,,81%,68%,,,83%,88%,92%,92%,98% (inactive),90%,96% (inactive),90%,93%
Cn1c2ccccc2c2c3c(c4c5ccccc5n(CCC#N)c4c21)CNC3=O,12%,10%,40%,4%,9%,,,0%,-1%,44%,-12%,8%,8%,39%,16%,97% (inactive),,97% (inactive),99%,
O=c1cc(N2CCNCC2)oc2c(-c3ccccc3)cccc12,101%,93%,82%,,80%,69%,78%,,,,,,98%,101%,92%,95% (inactive),90%,,100%,95%
NCCNc1ncc(C(N)=O)c(Nc2cccc(C(F)(F)F)c2)n1,56%,10%,,,,100%,49%,,,47%,29%,,61%,82%,24%,,43%,111% (inactive),,
CC(C)c1nn(-c2c(Cl)cccc2Cl)c2nc(Cc3ccc(OCCO)cc3)[nH]c(=O)c12,91%,94%,79%,90%,85%,,86%,87%,74%,,79%,96%,99%,84%,45%,100% (inactive),96%,108% (inactive),81%,49%
